Counter-ions that a name gives are not always drawn. ± gives the standard deviation of the averaged measurements.
System: Toxoplasma gondii RH (in HFF)
Experiment: parasite growth relative to the screen mean (all compounds = 100%); higher = less inhibition of parasite growth
Settings: 5 µM; 72 h; oxygen 21 %
Summary of the method: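 Values give growth relative to the screen mean. The screen mean (all compounds) is set at 100%, and two screens were averaged. Compounds at 5 µM final were placed on confluent human foreskin fibroblasts, which were infected within 2 h with RH β-Gal–GFP Toxoplasma (MOI 1:5) and kept 72 h at 21% O2 before a CPRG β-Gal readout against in-plate standard curves.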

Row | Structure (SMILES) | parasite growth [%]
1 | O=C1c2ccccc2C(Cc2ccnc(F)c2)(Cc2ccnc(F)c2)c2ccccc21 | 102 ± 14
2 | CC(C)C[C@H](NC(=O)N1CCCCCC1)C(=O)N[C@H](Cc1cn(C)c2ccccc12)C(=O)N[C@H](Cc1ccccn1)C(=O)O | 98.9 ± 45
3 | Oc1ccc(/C=C/c2cc(O)cc(O)c2)cc1 [Resveratrol] | 112 ± 56
4 | COc1cc2nc(N3CCN(C(=O)c4ccco4)CC3)nc(N)c2cc1OC [Prazosin hydrochloride] | 73.4 ± 17
5 | CC[C@H](C)C(=O)O[C@H]1CCC=C2C=C[C@H](C)[C@H](CC[C@@H]3C[C@@H](O)CC(=O)O3)[C@H]21 [Mevastatin] | 109 ± 3.3
6 | O=c1[nH]nc(Sc2ncc([N+](=O)[O-])s2)n1-c1ccc2c(c1)OCCO2 | 130 ± 46
7 | CCN(CC)CC1CCCCN1CC(=O)N1c2ccccc2C(=O)Nc2cccnc21 (centres undefined) | 146 ± 36
8 | CCn1c(=O)n(C2=C(CO)CN(CC3CCCCCCC3)CC2)c2ccccc21 | 174 ± 19
9 | Cc1ccc(NC(=O)C(C)C)cc1C1CCN(Cc2ccc(Oc3ccc(F)c(F)c3)cc2)CC1 | < 0
10 | Clc1cccc(Nc2nnc(-c3ccccc3)c3ccccc23)c1 | 143.2 ± 1.4
11 | O=C(/C=C/c1ccc(O)c(O)c1)O[C@H](Cc1ccc(O)c(O)c1)C(=O)O [Rosmarinic acid] | 110 ± 5.5
12 | Oc1ccc(-c2nc3cc(O)cc(Br)c3o2)cc1 | 134 ± 20
13 | O=C(CCCCCN1C(=O)c2cccc3cccc(c23)C1=O)NO [Scriptaid] | < 0
14 | COc1ccc(CN(CCN(C)C)c2ccccn2)cc1 [Mepyramine maleate] | 115 ± 5.5
15 | CC(=O)N(OCc1ccccc1)[C@H]1c2cc(C#N)ccc2OC(C)(C)[C@H]1O | 112 ± 33
16 | CC(C1=C(CCN(C)C)Cc2ccccc21)c1ccccn1 (stereo in doubt) [(S)-(+)-Dimethindene maleate] | 83.1 ± 56
17 | Oc1ccc(C2CNCCc3c2cc(O)c(O)c3Cl)cc1 (centres undefined) [Fenoldopam hydrochloride] | 105 ± 14
18 | Cc1cc(C)cc(C(=O)N(C)[C@H](Cc2ccc(-c3ccccc3)cc2)C(=O)N[C@@H](Cc2c[nH]c3ccccc23)C(=O)O)c1 | 146 ± 20
19 | O=C(NCC1CCCCN1)c1cc(OCC(F)(F)F)ccc1OCC(F)(F)F (centres undefined) [Flecainide acetate] | 130 ± 7.9
20 | COc1cc(SC)ccc1C(=O)N1CCC(Cc2ccccc2)CC1 | 112 ± 5.8

Row | Structure (SMILES) | parasite growth [%]
21 | Clc1ccc2c(c1)N=C(N1CCNCC1)c1ccccc1N2 [N-Desmethylclozapine] | 59.7 ± 2.8
22 | COc1cc(/C=C(\C#N)C(N)=O)cc(CSc2nc3ccccc3s2)c1O | 128 ± 3.3
23 | O=c1cc(-c2ccccc2)oc2cc(O)c(O)c(O)c12 [Baicalein] | 173 ± 30
24 | Nc1nc2c(ncn2COCCO)c(=O)[nH]1 [Acyclovir] | 124 ± 28
25 | COc1[nH]c2ccc(F)cc2c1C(=O)OCC1CCN(CCNS(C)(=O)=O)CC1.NS(=O)(=O)O | 80.2 ± 32
26 | OCCNCCCOc1cccc(Cl)c1Cl [2,3-DCPE hydrochloride] | 103 ± 8.3
27 | N=C(N)N/N=C/c1c(Cl)cccc1Cl [Guanabenz acetate] | 99.52 ± 0.3
28 | C[N+](C)(C)CCCCCNCC12CC3CC(CC(C3)C1)C2 | 120 ± 3.1
29 | CN(C)[C@@H]1CCc2[nH]c3ccc(NC(=O)c4ccc(F)cc4)cc3c2C1 | 124 ± 19
30 | c1nc(CC2CCNCC2)c[nH]1 [Immepip dihydrobromide] | 100.2 ± 0.4
31 | Cn1ccc2cc(NC(=O)Nc3cccnc3)ccc21 | 129 ± 6.5
32 | NS(=O)(=O)c1nn2cc(-c3ccccc3)nc2s1 | 108 ± 28
33 | CC(C)Oc1cccc(-n2c(CCc3c[nH]c4ccc(Br)cc34)nc3ccccc3c2=O)c1 | 55.84 ± 0.023
34 | COc1cccc(/C=N/N=C/c2cccc(OC)c2)c1 | 135 ± 4.2
35 | OCCN(CCO)c1nc(N2CCCCC2)c2nc(N(CCO)CCO)nc(N3CCCCC3)c2n1 [Dipyridamole] | 142 ± 1.7
36 | C[C@H]1O[C@H](O[C@H]2[C@H](O)[C@@H](O)[C@@H](O[C@H]3[C@H](O)[C@@H](O)C(O)O[C@@H]3CO)O[C@@H]2CO)[C@H](O)[C@@H](O)[C@@H]1N[C@H]1C=C(CO)[C@@H](O)[C@H](O)[C@H]1O (some centres undefined) [Acarbose] | 114 ± 36
37 | CCCC[C@@H](C=O)NC(=O)[C@H](CC(C)C)NC(=O)OCc1ccccc1 [Calpeptin] | 19.9 ± 4.8
38 | O=C(O)c1cc(=O)c2c(Cl)cc(Cl)cc2[nH]1 [5,7-Dichlorokynurenic acid] | 136 ± 26
39 | N#Cc1ccccc1OCC(O)CNCCNC(=O)Nc1ccccc1 (centres undefined) | 137 ± 18

— the supplement of paper PMC4894684
